# Results published in PubChem BioAssay (EPA / NIEHS).
# Active and inactive are the calls of the source. The calls were made as follows: active = hit-call score of the fitted dose curve at least 0.9, where 1 is the maximum; inactive = score below 0.9.
# Read-out: Interleukin-8 (IL8), CXCL8 (gene 3576)
# Test: BSK_LPS_IL8: BioMAP Diversity Plus: LPS Assay for Interleukin-8 (IL8) Biomarker Activity (AID 2283078)
# Settings: primary human HUVEC with PBMC; actives raise or lower the signal
# How it was run: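 Readout is IL-8 by ELISA, taken 24 h after compounds were added to LPS-stimulated endothelial/PBMC co-cultures. Both increases and decreases relative to DMSO control were scored through bidirectional fitting.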
Compound,outcome,AC50
O=C(O)CC(O)(CC(=O)O)C(=O)O,inactive,–
COc1ccc(OC(F)(F)F)cc1CN[C@H]1CCCN[C@H]1c1ccccc1,–,9.98 µM (active)
CS(=O)(=O)c1ccc([C@@H](C[C@H]2CCC(=O)C2)C(=O)Nc2cnccn2)cc1Cl,inactive,–
O=C1c2c(O)cccc2Cc2cccc(O)c21,inactive,–
Cc1c(C)c2c(c(C)c1O)CCC(C)(COc1ccc(CC3SC(=O)NC3=O)cc1)O2 (centres undefined),–,32.1 µM (active)
CCCCC(CC)COC(=O)CCCCCCCC(=O)OCC(CC)CCCC (centres undefined),inactive,–
C#CC(O)C(CC)CCCC (centres undefined),inactive,–
NCCOCCOCCN,inactive,–
COC(=O)[C@H]1[C@H]2C[C@@H]3c4[nH]c5cc(OC)ccc5c4CCN3C[C@H]2C[C@@H](OC(=O)c2cc(OC)c(OC)c(OC)c2)[C@@H]1OC,inactive,–
COC(=O)CCC(=O)OC,inactive,–
CC(=O)O,inactive,–
CC(=O)CC(c1ccccc1)c1c(O)c2ccccc2oc1=O (centres undefined),inactive,–
CC(=O)O[C@]1(C(C)=O)CC[C@H]2[C@@H]3C=C(Cl)C4=CC(=O)[C@@H]5C[C@@H]5[C@]4(C)[C@H]3CC[C@@]21C,inactive,–
c1ccc2occc2c1,inactive,–
NC1CCCCC1,inactive,–
NC(=Nc1ccccc1)Nc1ccccc1,inactive,–
CCCCC(CC)COP(=O)(OCC(CC)CCCC)OCC(CC)CCCC (centres undefined),–,5.39 µM (active)
O=C(N[C@@H](c1ccccc1)[C@@H]1CCCCN1)c1cccc(C(F)(F)F)c1Cl,–,17.9 µM (active)
Oc1ccccc1O,inactive,–
CC(=O)[C@@]1(O)CC[C@H]2[C@@H]3CCC4=CC(=O)CC[C@]4(C)[C@H]3CC[C@@]21C,inactive,–
CCCCOC(=O)CCCCC(=O)OCCCC,inactive,–
CCc1nc(N)nc(N)c1-c1ccc(Cl)cc1,inactive,–
CO[C@@H]1COCC[C@@H]1N[C@@H]1CC[C@@](C(=O)N2CCc3ncc(C(F)(F)F)cc3C2)(C(C)C)C1,inactive,–
O=C1OC(c2ccc(O)cc2)(c2ccc(O)cc2)c2ccccc21,–,20 µM (active)
CN(C)CCCN1c2ccccc2Sc2ccc(Cl)cc21,–,23.9 µM (active)
Nc1nc(=S)c2[nH]cnc2[nH]1,inactive,–
CC(C)OC(=O)C(C)(C)Oc1ccc(C(=O)c2ccc(Cl)cc2)cc1,–,32 µM (active)
CCCCC(CC)CO (centres undefined),inactive,–
CCCCCCC(C=O)=Cc1ccccc1,–,30.2 µM (active)
CCOCCOCCO,inactive,–

# Read-out: not listed separately
# Test: BSK_LPS_SRB: Viability Assessment in the BioMAP Diversity Plus: LPS Assay (AID 2283079);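 also: total protein by sulforhodamine B absorbance as a cytotoxicity measure; measured one day after compound addition; fitted in both directions against DMSO so loss or gain of signal counts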
# Settings: primary human HUVEC with PBMC
# How it was run: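 Readout is SRB absorbance at 560 nm (0.1% stain, TCA-fixed parallel cultures) as a total-protein cytotoxicity measure. Cells: primary human umbilical vein endothelium plus peripheral blood mononuclear cells, 24 h after chemical exposure; DMSO served as baseline.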
Compound,outcome,AC50
O=C(O)CC(O)(CC(=O)O)C(=O)O,inactive,–
COc1ccc(OC(F)(F)F)cc1CN[C@H]1CCCN[C@H]1c1ccccc1,–,20 µM (active)
CS(=O)(=O)c1ccc([C@@H](C[C@H]2CCC(=O)C2)C(=O)Nc2cnccn2)cc1Cl,inactive,–
O=C1c2c(O)cccc2Cc2cccc(O)c21,inactive,–
Cc1c(C)c2c(c(C)c1O)CCC(C)(COc1ccc(CC3SC(=O)NC3=O)cc1)O2 (centres undefined),–,26.3 µM (active)
CCCCC(CC)COC(=O)CCCCCCCC(=O)OCC(CC)CCCC (centres undefined),inactive,–
C#CC(O)C(CC)CCCC (centres undefined),inactive,–
NCCOCCOCCN,inactive,–
COC(=O)[C@H]1[C@H]2C[C@@H]3c4[nH]c5cc(OC)ccc5c4CCN3C[C@H]2C[C@@H](OC(=O)c2cc(OC)c(OC)c(OC)c2)[C@@H]1OC,–,21.8 µM (active)
COC(=O)CCC(=O)OC,inactive,–
CC(=O)O,inactive,–
CC(=O)CC(c1ccccc1)c1c(O)c2ccccc2oc1=O (centres undefined),inactive,–
CC(=O)O[C@]1(C(C)=O)CC[C@H]2[C@@H]3C=C(Cl)C4=CC(=O)[C@@H]5C[C@@H]5[C@]4(C)[C@H]3CC[C@@]21C,–,30.9 µM (active)
c1ccc2occc2c1,inactive,–
NC1CCCCC1,inactive,–
NC(=Nc1ccccc1)Nc1ccccc1,inactive,–
CCCCC(CC)COP(=O)(OCC(CC)CCCC)OCC(CC)CCCC (centres undefined),inactive,–
O=C(N[C@@H](c1ccccc1)[C@@H]1CCCCN1)c1cccc(C(F)(F)F)c1Cl,–,23.4 µM (active)
Oc1ccccc1O,–,7.37 µM (active)
CC(=O)[C@@]1(O)CC[C@H]2[C@@H]3CCC4=CC(=O)CC[C@]4(C)[C@H]3CC[C@@]21C,inactive,–
CCCCOC(=O)CCCCC(=O)OCCCC,inactive,–
CCc1nc(N)nc(N)c1-c1ccc(Cl)cc1,inactive,–
CO[C@@H]1COCC[C@@H]1N[C@@H]1CC[C@@](C(=O)N2CCc3ncc(C(F)(F)F)cc3C2)(C(C)C)C1,inactive,–
O=C1OC(c2ccc(O)cc2)(c2ccc(O)cc2)c2ccccc21,–,31.9 µM (active)
CN(C)CCCN1c2ccccc2Sc2ccc(Cl)cc21,–,24.9 µM (active)
Nc1nc(=S)c2[nH]cnc2[nH]1,inactive,–
CC(C)OC(=O)C(C)(C)Oc1ccc(C(=O)c2ccc(Cl)cc2)cc1,–,27.8 µM (active)
CCCCC(CC)CO (centres undefined),inactive,–
CCCCCCC(C=O)=Cc1ccccc1,–,29.3 µM (active)
CCOCCOCCO,inactive,–

# Read-out: Interleukin-1 alpha (IL1a), IL1A (gene 3552)
# Test: BSK_LPS_IL1a: BioMAP Diversity Plus: LPS Assay for Interleukin-1 alpha (IL1a) Biomarker Activity (AID 2283080)
# Settings: primary human HUVEC with PBMC; actives raise or lower the signal
# How it was run: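 ELISA read-out of IL-1 alpha from a human primary vascular co-culture (endothelium plus PBMC) under LPS, sampled 24 hours post-dosing. Activity was fitted in both directions relative to DMSO controls.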
Compound,outcome,AC50
O=C(O)CC(O)(CC(=O)O)C(=O)O,inactive,–
COc1ccc(OC(F)(F)F)cc1CN[C@H]1CCCN[C@H]1c1ccccc1,inactive,–
CS(=O)(=O)c1ccc([C@@H](C[C@H]2CCC(=O)C2)C(=O)Nc2cnccn2)cc1Cl,inactive,–
O=C1c2c(O)cccc2Cc2cccc(O)c21,inactive,–
Cc1c(C)c2c(c(C)c1O)CCC(C)(COc1ccc(CC3SC(=O)NC3=O)cc1)O2 (centres undefined),–,32.7 µM (active)
CCCCC(CC)COC(=O)CCCCCCCC(=O)OCC(CC)CCCC (centres undefined),inactive,–
C#CC(O)C(CC)CCCC (centres undefined),inactive,–
NCCOCCOCCN,inactive,–
COC(=O)[C@H]1[C@H]2C[C@@H]3c4[nH]c5cc(OC)ccc5c4CCN3C[C@H]2C[C@@H](OC(=O)c2cc(OC)c(OC)c(OC)c2)[C@@H]1OC,–,22.6 µM (active)
COC(=O)CCC(=O)OC,inactive,–
CC(=O)O,inactive,–
CC(=O)CC(c1ccccc1)c1c(O)c2ccccc2oc1=O (centres undefined),inactive,–
CC(=O)O[C@]1(C(C)=O)CC[C@H]2[C@@H]3C=C(Cl)C4=CC(=O)[C@@H]5C[C@@H]5[C@]4(C)[C@H]3CC[C@@]21C,inactive,–
c1ccc2occc2c1,inactive,–
NC1CCCCC1,inactive,–
NC(=Nc1ccccc1)Nc1ccccc1,inactive,–
CCCCC(CC)COP(=O)(OCC(CC)CCCC)OCC(CC)CCCC (centres undefined),inactive,–
O=C(N[C@@H](c1ccccc1)[C@@H]1CCCCN1)c1cccc(C(F)(F)F)c1Cl,–,20 µM (active)
Oc1ccccc1O,inactive,–
CC(=O)[C@@]1(O)CC[C@H]2[C@@H]3CCC4=CC(=O)CC[C@]4(C)[C@H]3CC[C@@]21C,inactive,–
CCCCOC(=O)CCCCC(=O)OCCCC,inactive,–
CCc1nc(N)nc(N)c1-c1ccc(Cl)cc1,inactive,–
CO[C@@H]1COCC[C@@H]1N[C@@H]1CC[C@@](C(=O)N2CCc3ncc(C(F)(F)F)cc3C2)(C(C)C)C1,inactive,–
O=C1OC(c2ccc(O)cc2)(c2ccc(O)cc2)c2ccccc21,inactive,–
Nc1nc(=S)c2[nH]cnc2[nH]1,inactive,–
CC(C)OC(=O)C(C)(C)Oc1ccc(C(=O)c2ccc(Cl)cc2)cc1,inactive,–
CCCCC(CC)CO (centres undefined),inactive,–
CCCCCCC(C=O)=Cc1ccccc1,–,33.6 µM (active)
CCOCCOCCO,inactive,–
